# ± gives the standard deviation.
# T1: HaloTag-ATRX ADD domain (163-292)
# T1 chain: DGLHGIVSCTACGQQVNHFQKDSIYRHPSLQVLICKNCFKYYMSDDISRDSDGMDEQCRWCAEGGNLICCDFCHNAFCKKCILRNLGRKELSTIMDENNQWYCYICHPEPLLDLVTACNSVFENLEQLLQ
# Key:
# Assay in all cases: peptide microarray binding signal (635 nm), min-max normalized on array (fraction of array maximum); higher = stronger binding
# [1] = biological target: T1, HaloTag-ATRX ADD domain (163-292)
# Procedure, shortened: (§1)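 An Axon GenePix 4000B scanned the arrays at 635 nm for signal and at 532 nm to catch misprints. Those arrays held histone 13-mer peptide–cellulose conjugates printed in triplicate on nitrocellulose with a Cy3 tracer, blocked overnight at 4°C and probed for 1 h at 4°C with biotin-labelled HaloTag reader fusions (10 nM to 1 μM) plus streptavidin-Alexa Fluor 647 or with rabbit histone antibodies (1:10,000 to 1:2,000) plus anti-rabbit Alexa 647. Each binding signal is a triplicate-spot mean intensity, scaled min-max within its library.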
# [2] = biological target: HaloTag-ING2 PHD (mouse Ing2 200-280)
# Procedure, shortened: as §1
# [3] = biological target: anti-H3K4me3 antibody ab8580
# Procedure, shortened: as §1
# [4] = biological target: anti-H3K9me3 antibody ab8898
# Procedure, shortened: as §1
# [5] = peptide region: H4 1-13, peptide modifications: H4S1ph H4K8ac, binder concentration: 1:2,000 dilution
# [6] = peptide region: H4 1-13, peptide modifications: H4S1ph H4K8ac, binder concentration: 1:10,000 dilution
# [7] = peptide region: H4 8-19, peptide modifications: H4K16ac H4R17cit, binder concentration: 1:2,000 dilution
# [8] = peptide region: H4 8-19, binder concentration: 1:2,000 dilution
# [9] = peptide region: H4 8-19, binder concentration: 1:10,000 dilution
# [10] = peptide region: H4 8-19, peptide modifications: H4K8ac H4K12ac, binder concentration: 1:2,000 dilution
# [11] = peptide region: H4 8-19, peptide modifications: H4K8ac H4K12ac, binder concentration: 1:10,000 dilution
# [12] = peptide region: H4 8-19, peptide modifications: H4K16ac H4R17me2a, binder concentration: 1:2,000 dilution
# [13] = peptide region: H4 1-13, peptide modifications: H4S1ph H4R3me2s, binder concentration: 1:2,000 dilution
# [14] = peptide region: H4 1-13, peptide modifications: H4S1ph H4R3me2s, binder concentration: 1:10,000 dilution
# [15] = peptide region: H4 8-19, peptide modifications: H4K16ac H4R17me2s, binder concentration: 1:2,000 dilution
# [16] = peptide region: H4 1-13, peptide modifications: H4S1ph H4R3me1, binder concentration: 1:2,000 dilution
# [17] = peptide region: H4 1-13, peptide modifications: H4S1ph H4R3me1, binder concentration: 1:10,000 dilution
# [18] = peptide region: H4 1-13, peptide modifications: H4S1ph, binder concentration: 1:2,000 dilution
# [19] = peptide region: H4 1-13, peptide modifications: H4S1ph, binder concentration: 1:10,000 dilution
# [20] = peptide region: H4 8-19, peptide modifications: H4K8ac, binder concentration: 1:2,000 dilution
# [21] = peptide region: H4 8-19, peptide modifications: H4K8ac, binder concentration: 1:10,000 dilution
# [22] = peptide region: H4 8-19, peptide modifications: H4K16ac H4R17me1, binder concentration: 1:2,000 dilution
# [23] = peptide region: H4 8-19, peptide modifications: H4K12ac H4K16ac, binder concentration: 1:2,000 dilution
# [24] = peptide region: H4 8-19, peptide modifications: H4K12ac H4K16ac, binder concentration: 1:10,000 dilution
binder,measurement,setting,value
SGRGKGGKGLGKG [H4 1-13 Sph G R G K G G Kac G L G K G],peptide microarray binding signal,"[1]; peptide region: H4 1-13, peptide modifications: H4S1ph H4K8ac, binder concentration: 50 nM",0.00445 ± 0.00043
same,peptide microarray binding signal,"[1]; peptide region: H4 1-13, peptide modifications: H4S1ph H4K8ac, binder concentration: 500 nM",0.0149 ± 0.0018
same,peptide microarray binding signal,"[2]; peptide region: H4 1-13, peptide modifications: H4S1ph H4K8ac, binder concentration: 10 nM",0.00251 ± 3.8e-05
same,peptide microarray binding signal,"[2]; peptide region: H4 1-13, peptide modifications: H4S1ph H4K8ac, binder concentration: 100 nM",0.00503 ± 0.00084
same,peptide microarray binding signal,[3]; [5],0.000359 ± 1.8e-05
same,peptide microarray binding signal,[3]; [6],0.000742 ± 1.3e-05
same,peptide microarray binding signal,[4]; [5],0.000332 ± 6.7e-06
same,peptide microarray binding signal,[4]; [6],0.000577 ± 6.2e-06
KGLGKGGAKRHRK [H4 8-19 K G L G K G G A Kac Rcit H R K],peptide microarray binding signal,"[1]; peptide region: H4 8-19, peptide modifications: H4K16ac H4R17cit, binder concentration: 500 nM",0.000476 ± 1.3e-05
same,peptide microarray binding signal,"[2]; peptide region: H4 8-19, peptide modifications: H4K16ac H4R17cit, binder concentration: 100 nM",7.09e-05 ± 1.5e-06
same,peptide microarray binding signal,[3]; [7],3.78e-05 ± 4.3e-07
same,peptide microarray binding signal,[4]; [7],0
KGLGKGGAKRHRK [H4 8-19 K G L G K G G A K R H R K],peptide microarray binding signal,"[1]; peptide region: H4 8-19, binder concentration: 50 nM",0.00495 ± 5.5e-05
same,peptide microarray binding signal,"[1]; peptide region: H4 8-19, binder concentration: 500 nM",0.0131 ± 0.0015
same,peptide microarray binding signal,"[2]; peptide region: H4 8-19, binder concentration: 10 nM",0.00466 ± 0.00021
same,peptide microarray binding signal,"[2]; peptide region: H4 8-19, binder concentration: 100 nM",0.0136 ± 0.0014
same,peptide microarray binding signal,[3]; [8],0.000793 ± 4.3e-05
same,peptide microarray binding signal,[3]; [9],0.00154 ± 3e-05
same,peptide microarray binding signal,[4]; [8],0.000529 ± 1.3e-05
same,peptide microarray binding signal,[4]; [9],0.0011 ± 1.1e-05
KGLGKGGAKRHRK [H4 8-19 Kac G L G Kac G G A K R H R K],peptide microarray binding signal,"[1]; peptide region: H4 8-19, peptide modifications: H4K8ac H4K12ac, binder concentration: 50 nM",0.000251 ± 1.2e-05
same,peptide microarray binding signal,"[1]; peptide region: H4 8-19, peptide modifications: H4K8ac H4K12ac, binder concentration: 500 nM",0.000143 ± 2.7e-06
same,peptide microarray binding signal,"[2]; peptide region: H4 8-19, peptide modifications: H4K8ac H4K12ac, binder concentration: 10 nM",0.00567 ± 0.0013
same,peptide microarray binding signal,"[2]; peptide region: H4 8-19, peptide modifications: H4K8ac H4K12ac, binder concentration: 100 nM",0.000496
same,peptide microarray binding signal,[3]; [10],0.000113
same,peptide microarray binding signal,[3]; [11],0.00165 ± 0.00042
same,peptide microarray binding signal,[4]; [10],6.04e-05 ± 6.8e-07
same,peptide microarray binding signal,[4]; [11],5.77e-05 ± 6.6e-07
KGLGKGGAKRHRK [H4 8-19 K G L G K G G A Kac Rme2a H R K],peptide microarray binding signal,"[1]; peptide region: H4 8-19, peptide modifications: H4K16ac H4R17me2a, binder concentration: 500 nM",0
same,peptide microarray binding signal,"[2]; peptide region: H4 8-19, peptide modifications: H4K16ac H4R17me2a, binder concentration: 100 nM",0.000283
same,peptide microarray binding signal,[3]; [12],1.89e-05 ± 2.2e-07
same,peptide microarray binding signal,[4]; [12],1.51e-05 ± 1.7e-07
SGRGKGGKGLGKG [H4 1-13 Sph G Rme2s G K G G K G L G K G],peptide microarray binding signal,"[1]; peptide region: H4 1-13, peptide modifications: H4S1ph H4R3me2s, binder concentration: 50 nM",0.0052 ± 0.0008
same,peptide microarray binding signal,"[1]; peptide region: H4 1-13, peptide modifications: H4S1ph H4R3me2s, binder concentration: 500 nM",0.00852 ± 0.00024
same,peptide microarray binding signal,"[2]; peptide region: H4 1-13, peptide modifications: H4S1ph H4R3me2s, binder concentration: 10 nM",0.00346 ± 0.00014
same,peptide microarray binding signal,"[2]; peptide region: H4 1-13, peptide modifications: H4S1ph H4R3me2s, binder concentration: 100 nM",0.00865 ± 0.00015
same,peptide microarray binding signal,[3]; [13],0.00119 ± 0.0001
same,peptide microarray binding signal,[3]; [14],0.0012 ± 1.2e-05
same,peptide microarray binding signal,[4]; [13],0.000408 ± 1.8e-05
same,peptide microarray binding signal,[4]; [14],0.000923 ± 9.6e-06
KGLGKGGAKRHRK [H4 8-19 K G L G K G G A Kac Rme2s H R K],peptide microarray binding signal,"[1]; peptide region: H4 8-19, peptide modifications: H4K16ac H4R17me2s, binder concentration: 500 nM",0.000286 ± 1.8e-05
same,peptide microarray binding signal,"[2]; peptide region: H4 8-19, peptide modifications: H4K16ac H4R17me2s, binder concentration: 100 nM",0.000283 ± 5.7e-06
same,peptide microarray binding signal,[3]; [15],5.66e-05
same,peptide microarray binding signal,[4]; [15],1.51e-05 ± 1.7e-07
SGRGKGGKGLGKG [H4 1-13 Sph G Rme G K G G K G L G K G],peptide microarray binding signal,"[1]; peptide region: H4 1-13, peptide modifications: H4S1ph H4R3me1, binder concentration: 50 nM",0.00467 ± 0.00075
same,peptide microarray binding signal,"[1]; peptide region: H4 1-13, peptide modifications: H4S1ph H4R3me1, binder concentration: 500 nM",0.0107 ± 0.00059
same,peptide microarray binding signal,"[2]; peptide region: H4 1-13, peptide modifications: H4S1ph H4R3me1, binder concentration: 10 nM",0.00149
same,peptide microarray binding signal,"[2]; peptide region: H4 1-13, peptide modifications: H4S1ph H4R3me1, binder concentration: 100 nM",0.00276 ± 6.8e-05
same,peptide microarray binding signal,[3]; [16],0.000132 ± 1.5e-06
same,peptide microarray binding signal,[3]; [17],0.000742 ± 1.3e-05
same,peptide microarray binding signal,[4]; [16],0.000347 ± 7e-06
same,peptide microarray binding signal,[4]; [17],0.000577 ± 1.2e-05
SGRGKGGKGLGKG [H4 1-13 Sph G R G K G G K G L G K G],peptide microarray binding signal,"[1]; peptide region: H4 1-13, peptide modifications: H4S1ph, binder concentration: 50 nM",0.00608 ± 0.0013
same,peptide microarray binding signal,"[1]; peptide region: H4 1-13, peptide modifications: H4S1ph, binder concentration: 500 nM",0.0121 ± 0.00045
same,peptide microarray binding signal,"[2]; peptide region: H4 1-13, peptide modifications: H4S1ph, binder concentration: 10 nM",0.00328 ± 0.00014
same,peptide microarray binding signal,"[2]; peptide region: H4 1-13, peptide modifications: H4S1ph, binder concentration: 100 nM",0.0039 ± 0.00041
same,peptide microarray binding signal,[3]; [18],0.00111 ± 0.00012
same,peptide microarray binding signal,[3]; [19],0.00131 ± 2.6e-05
same,peptide microarray binding signal,[4]; [18],0.000362 ± 6.3e-06
same,peptide microarray binding signal,[4]; [19],0.00075 ± 7.9e-06
KGLGKGGAKRHRK [H4 8-19 Kac G L G K G G A K R H R K],peptide microarray binding signal,"[1]; peptide region: H4 8-19, peptide modifications: H4K8ac, binder concentration: 50 nM",0.00652 ± 0.00063
same,peptide microarray binding signal,"[1]; peptide region: H4 8-19, peptide modifications: H4K8ac, binder concentration: 500 nM",0.0191 ± 0.0048
same,peptide microarray binding signal,"[2]; peptide region: H4 8-19, peptide modifications: H4K8ac, binder concentration: 10 nM",0.004 ± 0.00025
same,peptide microarray binding signal,"[2]; peptide region: H4 8-19, peptide modifications: H4K8ac, binder concentration: 100 nM",0.0126 ± 0.0039
same,peptide microarray binding signal,[3]; [20],0.000849 ± 0.00016
same,peptide microarray binding signal,[3]; [21],0.001712 ± 1.6e-05
same,peptide microarray binding signal,[4]; [20],0.000876 ± 7e-05
same,peptide microarray binding signal,[4]; [21],0.00121 ± 2.4e-05
KGLGKGGAKRHRK [H4 8-19 K G L G K G G A Kac Rme H R K],peptide microarray binding signal,"[1]; peptide region: H4 8-19, peptide modifications: H4K16ac H4R17me1, binder concentration: 500 nM",0.000143 ± 2.7e-06
same,peptide microarray binding signal,"[2]; peptide region: H4 8-19, peptide modifications: H4K16ac H4R17me1, binder concentration: 100 nM",0.000425 ± 4.9e-06
same,peptide microarray binding signal,[3]; [22],7.55e-05 ± 8.5e-07
same,peptide microarray binding signal,[4]; [22],3.02e-05 ± 3.4e-07
KGLGKGGAKRHRK [H4 8-19 K G L G Kac G G A Kac R H R K],peptide microarray binding signal,"[1]; peptide region: H4 8-19, peptide modifications: H4K12ac H4K16ac, binder concentration: 50 nM",0.000188 ± 6.2e-06
same,peptide microarray binding signal,"[1]; peptide region: H4 8-19, peptide modifications: H4K12ac H4K16ac, binder concentration: 500 nM",0.000333 ± 1.3e-05
same,peptide microarray binding signal,"[2]; peptide region: H4 8-19, peptide modifications: H4K12ac H4K16ac, binder concentration: 10 nM",0.00215 ± 0.00035
same,peptide microarray binding signal,"[2]; peptide region: H4 8-19, peptide modifications: H4K12ac H4K16ac, binder concentration: 100 nM",0.000142 ± 1.7e-06
same,peptide microarray binding signal,[3]; [23],0
same,peptide microarray binding signal,[3]; [24],5.71e-05
same,peptide microarray binding signal,[4]; [23],0
same,peptide microarray binding signal,[4]; [24],0
